Experimental data taken from PubChem BioAssay (NCATS).
A number with no mark means an inactive call. For some assays here: Entries with a potency or affinity are not part of this list. Active and inactive are the calls of the source. The rule behind the calls is not given here.

Tests used:
[1] = Ebola virus entry assay, green fluorescence channel
[2] = Ebola virus entry assay, blue channel fluorescence
[3] = Ebola virus entry assay, ratio channel
[4] = Ebola virus entry assay, green channel fluorescence
[5] = Ebola virus entry assay, reporter ratio channel; Channel type: primary
Throughout, for efficacy: 0% is about no effect.

SMILES | efficacy [1] | outcome [2] | outcome [3] | outcome [4] | outcome [5] | AC50 [2] | AC50 [5] | AC50 [3]
CCCCC1C(=O)N(c2ccccc2)N(c2ccccc2)C1=O | -25% | inactive | inactive | inactive | inactive | – | – | –
O=C(O)Cc1ccc(CCNS(=O)(=O)c2ccc(Cl)cc2)cc1 | 18.5% | inactive | inactive | inactive | inactive | – | – | –
Clc1ccc(Nc2nnc(Cc3ccncc3)c3ccccc23)cc1 | -25.3% | – | inactive | inactive | – | 15.8 µM (active) | 31.6 µM (active) | –
CC(C)C[C@@H](N)C(=O)O | 14.3% | inactive | inactive | inactive | inactive | – | – | –
C=C[C@@]1(C)CC(=O)[C@]2(O)[C@@]3(C)[C@@H](O)CCC(C)(C)[C@@H]3[C@H](O)[C@H](OC(C)=O)[C@@]2(C)O1 | 10.9% | – | inactive | inactive | inactive | 10 µM (active) | – | –
Clc1ccc(C(Cn2ccnc2)OCc2ccsc2Cl)c(Cl)c1 (stereo not given) | 49.7% | – | – | inactive | – | 10 µM (active) | 8.91 µM (active) | 8.91 µM (active)
CC1=C(C(=O)O)N2C(=O)[C@@H](NC(=O)[C@H](N)C3=CCC=CC3)[C@H]2SC1 | -21.8% | inactive | inactive | inactive | inactive | – | – | –
C#C[C@]1(O)CC[C@H]2[C@@H]3CCc4cc(O)ccc4[C@H]3CC[C@@]21C | -19.9% | – | – | inactive | – | 11.2 µM (active) | 11.2 µM (active) | 11.2 µM (active)
COc1ccc2cc3[n+](cc2c1OC)CCc1cc2c(cc1-3)OCO2 | 30.3% | inactive | inactive | inactive | inactive | – | – | –
NC(N)=N/N=C/c1c(Cl)cccc1Cl | -12.6% | – | – | inactive | – | 28.2 µM (active) | 28.2 µM (active) | 28.2 µM (active)
O=C(Nc1ncc([N+](=O)[O-])s1)c1cccs1 | -37.9% | inactive | inactive | inactive | inactive | – | – | –
Oc1c(Cl)cc(Cl)cc1Sc1cc(Cl)cc(Cl)c1O | -26.7% | – | – | inactive | – | 11.2 µM (active) | 22.4 µM (active) | 22.4 µM (active)
OC(CCN1CCCCC1)(c1ccccc1)C1CC2C=CC1C2 (stereo not given) | -14.6% | – | inactive | inactive | inactive | 12.6 µM (active) | – | –
CN(C)CCN1C(=O)c2ccccc2N(C)c2ccccc21 | -25.3% | – | inactive | inactive | – | 39.8 µM (active) | 39.8 µM (active) | –
CC(C)NCC(O)COc1ccc(COCCOC(C)C)cc1 (stereo not given) | 22.5% | – | – | inactive | – | 15.8 µM (active) | 12.6 µM (active) | 12.6 µM (active)
Cc1ccc(CCn2c3c(c4cc(Cl)ccc42)CN(C)CC3)cn1 | 26.4% | – | – | inactive | – | 14.1 µM (active) | 17.8 µM (active) | 17.8 µM (active)
Cn1cnc2c1c(=O)[nH]c(=O)n2C | -13.7% | inactive | inactive | inactive | inactive | – | – | –
CCOC(=O)c1ccc(OC(=O)CCCCCN=C(N)N)cc1 | -11.5% | inactive | inactive | inactive | inactive | – | – | –
CN(Cc1cc(Br)cc(Br)c1N)C1CCCCC1 | 17.3% | – | – | inactive | – | 22.4 µM (active) | 20 µM (active) | 20 µM (active)
CCN1CCN(c2cc(-c3ccc(F)cc3)c3c(n2)CCCCCC3)CC1 | 32.1% | – | – | inactive | – | 1.41 µM (active) | 1.78 µM (active) | 1.78 µM (active)
CCN(CC)CCOc1ccc2c(c1)C(=O)c1cc(OCCN(CC)CC)ccc1-2 | 9% | – | – | inactive | – | 1.41 µM (active) | 1.41 µM (active) | 1.41 µM (active)
Cc1cccc(Nc2cc(Cl)nc(SCC(=O)O)n2)c1C | 19.8% | inactive | inactive | inactive | inactive | – | – | –
Cc1c(C)n(CCN(C)C)c2ccc(C(=O)OCCN(C)C)cc12 | -26.4% | – | – | inactive | – | 2.24 µM (active) | 2.51 µM (active) | 2.51 µM (active)
CC[C@H](NC(C)C)[C@H](O)c1ccc(O)c2[nH]c(=O)ccc12 | -13.2% | inactive | inactive | inactive | inactive | – | – | –
CC(C)(C)C(=O)C(Oc1ccc(Cl)cc1)n1ccnc1 (stereo not given) | 12.3% | – | inactive | inactive | – | 39.8 µM (active) | 39.8 µM (active) | –
Cc1cc2nc3ccc(=[N+](C)C)cc-3sc2cc1N | -32.6% | – | inactive | inactive | inactive | 39.8 µM (active) | – | –

SMILES | efficacy [1] | outcome [2] | outcome [3] | outcome [4] | outcome [5] | AC50 [2] | AC50 [5] | AC50 [3]
CC(C)(C)C(=O)OCOC(=O)[C@@H]1N2C(=O)[C@@H](NC(=O)[C@H](N)c3ccccc3)[C@H]2SC1(C)C | 35% | – | – | inactive | – | 12.6 µM (active) | 20 µM (active) | 20 µM (active)
C[C@H](N)C(=O)N[C@@H](C)C(=O)NC1[C@H]2CN(c3nc4c(cc3F)c(=O)c(C(=O)O)cn4-c3ccc(F)cc3F)C[C@@H]12 (stereo not given in full) | 11% | inactive | inactive | inactive | inactive | – | – | –
COCCc1ccc(OCC2CO2)cc1 (stereo not given) | 25.5% | inactive | inactive | inactive | inactive | – | – | –
CCN(CC)CCNC(C(=O)OCCC(C)C)c1ccccc1 (stereo not given) | 47.8% | – | – | inactive | – | 31.6 µM (active) | 22.4 µM (active) | 22.4 µM (active)
Oc1ccc(Cl)cc1Sc1cc(Cl)ccc1O | -28.7% | – | – | inactive | – | 10 µM (active) | 15.8 µM (active) | 15.8 µM (active)
CC(C)n1nc(-c2cc3cc(O)ccc3[nH]2)c2c(N)ncnc21 | 37.9% | – | – | inactive | – | 2.82 µM (active) | 2.24 µM (active) | 2.24 µM (active)
CC[C@H](c1ccc(O)cc1)[C@@H](CC)c1ccc(O)cc1 | -12.4% | – | – | inactive | – | 20 µM (active) | 25.1 µM (active) | 25.1 µM (active)
Fc1ccc(C(c2ccc(F)cc2)N2CCNCC2)cc1 | 28.7% | – | – | inactive | – | 10 µM (active) | 10 µM (active) | 10 µM (active)
Clc1ccccc1C(c1ccccc1)(c1ccccc1)n1ccnc1 | 24.5% | – | inactive | inactive | – | 39.8 µM (active) | 39.8 µM (active) | –
COc1ccc(CN(CCN(C)C)c2ccccn2)cc1 | 22.5% | – | – | inactive | – | 15.8 µM (active) | 15.8 µM (active) | 15.8 µM (active)
Cc1cc(CC(=O)O)n(C)c1C(=O)c1ccc(Cl)cc1 | 24% | inactive | inactive | inactive | inactive | – | – | –
NC(=O)C(=O)N/N=C/c1ccc([N+](=O)[O-])o1 | 21.5% | inactive | inactive | inactive | inactive | – | – | –
CCCC(=O)O[C@]1(C(=O)CCl)[C@@H](C)C[C@H]2[C@@H]3CCC4=CC(=O)C=C[C@]4(C)[C@@]3(F)C(=O)C[C@@]21C | 17% | – | – | inactive | – | 35.5 µM (active) | 20 µM (active) | 20 µM (active)
CC(=O)Oc1ccc2c(c1)CC[C@@H]1[C@@H]2CC[C@]2(C)[C@@H](O)CC[C@@H]12 | 11.1% | – | – | inactive | – | 35.5 µM (active) | 22.4 µM (active) | 22.4 µM (active)
Cc1cccc(OCC(O)CNC(C)(C)C)c1C (stereo not given) | -12.5% | – | inactive | inactive | – | 39.8 µM (active) | 39.8 µM (active) | –
CC(Cc1cccc(C(F)(F)F)c1)NCCOC(=O)c1ccccc1 (stereo not given) | 23% | – | – | inactive | – | 31.6 µM (active) | 28.2 µM (active) | 28.2 µM (active)
CCOc1ccc2nc(S(N)(=O)=O)sc2c1 | 31.6% | inactive | inactive | inactive | inactive | – | – | –
Cc1c(N)cccc1C(F)(F)F | 32.5% | inactive | inactive | inactive | inactive | – | – | –
Cc1cc(N)c2cc(NC(=O)Nc3ccc4nc(C)cc(N)c4c3)ccc2n1 | 18% | – | – | inactive | – | 22.4 µM (active) | 20 µM (active) | 20 µM (active)
CN1CCN(c2cc3c(cc2F)c(=O)c(C(=O)O)cn3-c2ccc(F)cc2)CC1 | 8.5% | inactive | inactive | inactive | inactive | – | – | –
CC1(C)O[C@@H]2C[C@H]3[C@@H]4CCC5=CC(=O)CC[C@]5(C)[C@@]4(F)[C@@H](O)C[C@]3(C)[C@]2(C(=O)CCl)O1 | 53.9% | – | – | inactive | – | 12.6 µM (active) | 10 µM (active) | 10 µM (active)
CCc1cc(Cl)c(OC)c(C(=O)NC[C@@H]2CCCN2CC)c1O | 38.6% | – | – | inactive | – | 31.6 µM (active) | 20 µM (active) | 20 µM (active)
COC(=O)[C@H]1[C@H]2C[C@@H]3c4[nH]c5cc(OC)ccc5c4CCN3C[C@H]2C[C@@H](OC(=O)/C=C/c2ccc(O)c(OC)c2)[C@@H]1OC | -80.1% | – | – | inactive | – | 3.55 µM (active) | 3.16 µM (active) | 3.16 µM (active)
CCN(CC)CCSC(=O)C(c1ccccc1)c1ccccc1 | -29.7% | – | inactive | inactive | – | 31.6 µM (active) | 39.8 µM (active) | –
COc1ccccc1N1CCN(CCCNc2cc(=O)n(C)c(=O)n2C)CC1 | 43.6% | – | inactive | inactive | – | 28.2 µM (active) | 39.8 µM (active) | –
CC(CNC1CCCCC1)OC(=O)c1ccccc1 (stereo not given) | 19.5% | – | – | inactive | – | 8.91 µM (active) | 8.91 µM (active) | 8.91 µM (active)
